# Screening results (PubChem BioAssay)
# GPR151 ag – activators of human GPR151, primary screen, cell-based, PathHunter beta-arrestin, luminescence. activation, % at 11.2 µM. AID 1508602, 2020. PathHunter beta-arrestin GPR151 cells. G-protein coupled receptor 151 (Homo sapiens), Q8TDV0. hit rate 1% among 650,000; in the data active = activation above about 4.9%;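 note: 0% = median of compound wells and 100% = cells with positive control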
# FBW7 activator – FBW7 E3 ligase activators, primary screen, biochemical, AlphaScreen, human; F-box/WD repeat-containing protein 7 (Homo sapiens), Q969H0; normalized activity (activation), % at 26.1 µM; AID 1259310, 2017; hit rate 0.13% among 650,000; AlphaScreen FBW7–phospho-cyclin E peptide binding, activator screen; in the data active = normalized activity above about 1.9%;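 note: purified mutant Fbw7 with reduced substrate affinity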
# TEAD-YAP inh – TEAD-YAP interaction inhibition, primary screen, TEAD-YAP interaction inhibitor project, luminescence, HEK-TIYL cells | TEAD-Gal4/YAP UAS-luciferase luminescence | inhibition, % at 9.12 µM | hit rate 1.4% among 640,000 | AID 1259422, 2018; in the data active = inhibition above about 32%;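 note: 0% = median of test compound wells and 100% = reference inhibitor wells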
# MITF inh – MITF inhibitors, primary screen, biochemical, AlphaScreen, human; hit rate 0.91% among 650,000; AlphaScreen MITF homodimerization, bead proximity signal; inhibition, % at 2.6 µM; Microphthalmia-associated transcription factor (Homo sapiens), O75030; AID 1259374, 2018; in the data active = inhibition above about 50%;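 note: 0% = vehicle wells with protein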
# Target sequence (O75030 whole entry, looked up): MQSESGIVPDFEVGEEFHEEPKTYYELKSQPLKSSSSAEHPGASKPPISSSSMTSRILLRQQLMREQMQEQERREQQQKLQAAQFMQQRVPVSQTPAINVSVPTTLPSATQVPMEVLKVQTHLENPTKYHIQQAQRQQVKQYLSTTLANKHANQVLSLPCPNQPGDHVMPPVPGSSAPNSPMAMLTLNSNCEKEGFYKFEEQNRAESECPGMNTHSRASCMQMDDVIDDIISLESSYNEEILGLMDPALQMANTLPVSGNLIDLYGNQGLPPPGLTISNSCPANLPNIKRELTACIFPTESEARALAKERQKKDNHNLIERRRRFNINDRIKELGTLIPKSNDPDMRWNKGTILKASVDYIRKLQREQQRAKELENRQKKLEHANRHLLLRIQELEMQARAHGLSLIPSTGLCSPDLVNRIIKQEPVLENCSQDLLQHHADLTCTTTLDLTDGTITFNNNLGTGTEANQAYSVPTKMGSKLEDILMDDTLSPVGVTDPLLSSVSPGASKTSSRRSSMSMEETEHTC
# MITF confirm – MITF inhibitors, retest of hits, confirmation, biochemical, AlphaScreen, triplicate; shares compounds with MITF inh; AlphaScreen MITF homodimerization, biotin/His-MITF beads; inhibition, % at 2.6 µM; hit rate 16% among 4,700; AID 1259372, 2018;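 active = inhibition above a cutoff derived from the DMSO control wells, cut at about 28% in these data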;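 note: 0% = MITF dimer wells with DMSO only; inhibitors lower the bead chemiluminescence by keeping MITF from dimerizing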
# AS interf DR – AlphaScreen optical interference compounds, dose response, counter-screen, biochemical, HTS; AlphaScreen optical interference counterscreen, cell-free; IC50, µM; hit rate 6% among 480; shares compounds with MITF inh; call rule not given here
# AS interf ctr – AlphaScreen optical interference compounds, counter-screen for MITF inhibitor project, biochemical, triplicate; shares compounds with MITF inh; LysRS AlphaScreen counterscreen, signal interference; inhibition, % at 2.6 µM; hit rate 7.6% among 4,700; AID 1259376, 2018;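 active = inhibition above a cutoff derived from the DMSO control wells, cut at about 30% in these data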
# * = called active by the depositor; . = not tested or not shown. Compounds with a hit are over-represented: about 3.5% of the library has one in this group of screens.
SMILES,GPR151 ag,FBW7 activator,TEAD-YAP inh,MITF inh,MITF confirm,AS interf ctr,others
O=C1N=C(N2CCCCC2)S/C1=C\c1ccco1,-1.6,0.2,-16.1,8.8,.,.,
COc1ccc(/C=N/NC(=O)c2cc(-c3ccc(C)o3)[nH]n2)cc1,-0.6,0.2,8.9,17.1,.,.,
C=CCOc1ccc(C2/C(=C(/O)c3ccc(OCCC)cc3C)C(=O)C(=O)N2Cc2cccnc2)cc1 (stereo unspecified),-1.4,0.0,0.8,-13.2,.,.,
COc1ccc(OC)c(NC(=O)c2nn(-c3ccccc3OC)c(=O)c3ccccc23)c1,1.6,-0.1,8.3,9.3,.,.,
COc1cc(/C=C/C(=O)OCC(=O)Nc2ccc([N+](=O)[O-])cc2C#N)ccc1O,-0.8,0.6,9.8,71.8*,1.5,5.2,
CCC(C)(C)c1ccc(OCCN2CCNCC2)c(Cl)c1,0.5,-0.2,-0.5,60.8*,-7.8,-6.2,
c1ccc(COc2ccc(OCCCn3ccnc3)cc2)cc1,-6.1,0.0,54.2*,78.7*,6.1,18.4,
Fc1cc(F)c(F)c(SCCc2ccncc2)c1F,0.0,0.2,-3.4,90.2*,17.6,21.8,
CCCN1CCC(NCc2ccccc2C(F)(F)F)CC1,0.0,0.1,8.7,54.7*,-2.7,-2.1,
NNC(=O)C(=O)NNc1ccccn1,1.6,-0.1,-2.7,69.5*,74.2*,100.6*,
CCN(Cc1ccccc1)C(=O)C1CCN(Cc2cccc(OC)c2)CC1,-1.6,-0.1,-4.4,52.1*,11.9,8.3,
Cc1ccccc1CN1CCN(C(=O)c2cccc(Cl)c2)CC1,0.7,0.8,-6.4,62.8*,7.4,11.9,
CC(=O)Oc1ccc(/C=C2\N=C(c3ccc([N+](=O)[O-])cc3Cl)OC2=O)cc1OC(C)=O,0.7,0.0,-4.8,3.9,.,.,
COc1ccc(OC)c(CN2CCCC(C(=O)N3CCCCC3)C2)c1 (stereo unspecified),-0.3,-0.1,0.3,77.9*,-15.0,-3.2,
CC1(C)C2CCC1(C)C(NCC(O)COCc1ccccc1F)C2 (stereo unspecified),0.9,-0.3,-1.3,65.1*,-10.5,-4.3,
CNC(=O)c1ccccc1Nc1nc(Nc2ccc(-n3cnc(N4CCOCC4)n3)cc2)ncc1Cl,0.6,0.1,31.2,19.9,.,.,
CC(=C/C(=O)O)/C=C/c1ccoc1,-0.4,-0.7,9.2,75.0*,56.9*,9.6,AS interf DR=>9.75
COc1cc(CN2CCN(Cc3ccccc3Cl)CC2)cc(OC)c1,1.2,0.2,1.6,69.0*,5.2,-2.0,
c1ccc(C2CCC(N3CCN(Cc4ccccn4)CC3)CC2)cc1 (stereo unspecified),-1.8,0.0,-1.1,67.9*,9.0,11.6,
NC(=O)c1cccn1Cc1cccc(Cl)c1,0.9,-0.3,5.9,3.0,.,.,
CCCCNCCOCCOc1cccc(Cl)c1,0.5,0.2,5.9,79.6*,4.7,5.8,
COc1cccc(OC)c1OCCCCN1CCCC1,-0.2,0.5,5.8,52.5*,-7.8,-10.4,
CCSc1nc2c(c(=O)[nH]c(=O)n2C)n1CCCc1ccccc1,0.8,0.4,0.0,5.3,.,.,
Cc1nc(NC(=O)CSc2nc3ccccc3n2CC(=O)N2CCCCC2)sc1C,-0.6,0.1,2.7,10.4,.,.,
COc1ccccc1NC(=O)CC(NCc1ccccn1)C(=O)O (stereo unspecified),1.5,-0.4,-6.4,100.0*,106.0*,100.3*,
SMILES,GPR151 ag,FBW7 activator,TEAD-YAP inh,MITF inh,MITF confirm,AS interf ctr,others
CCn1cc(CNC(=O)CC2C(=O)NCCN2CC(C)(C)C)cn1 (stereo unspecified),0.0,0.0,1.0,-0.3,.,.,
Cc1cccc(C(C)(C)C)c1OCCN1CCOCC1,-0.2,-0.1,6.2,80.2*,4.6,10.0,
CC1CCN(C(C)C(=O)NCc2ccco2)CC1 (stereo unspecified),0.9,-0.1,-5.5,79.8*,18.0,23.2,
COc1cc(NC(=O)c2ccc3nc(-c4ccccc4)sc3c2)cc(OC)c1OC,1.9,0.2,-1.1,67.6*,6.2,5.2,
O=C(CSc1nc(NC2CCCCC2)c2ccccc2n1)c1ccccc1,2.8,-0.1,-20.3,3.9,.,.,
Nn1c(SCC(=O)NC(c2ccccc2)c2ccccc2)nnc1C1CC1,-0.6,0.0,11.5,-19.0,.,.,
NC(=O)C1CCN(Cc2ccc(Cl)c(Cl)c2)CC1,-0.5,0.3,4.7,53.2*,-1.9,3.2,
Cc1cc(Cl)c(OCCOCCN2CCN(C)CC2)c(Br)c1,-0.1,0.0,1.4,77.5*,16.2,17.0,
O=C(NC(=S)NNC(=O)c1ccccc1O)c1cccs1,0.9,0.2,9.9,78.5*,26.2,100.3*,
COc1ccc(-n2nnc3c(SCc4ccccn4)ncnc32)cc1,-0.7,-0.1,-4.4,5.8,.,.,
CCC(=O)NC(c1nnc2n1CCN(Cc1cc(OC)ccc1O)CC2)C(C)C (stereo unspecified),2.4,-0.2,-2.6,3.5,.,.,
CC(OC(=O)c1ccco1)C(=O)NCc1ccccc1 (stereo unspecified),0.0,0.0,0.6,21.5,.,.,
NS(=O)(=O)c1ccc(NC(=O)CSC2=N/C(=C/c3ccco3)C(=O)N2c2ccccc2)cc1,-1.6,0.2,8.1,5.4,.,.,
O=C(CSc1nnnn1-c1ccccc1)Nc1ccc(O)cc1,-0.9,0.0,9.9,-16.7,.,.,
COc1ccc(CN2CCCC(C(=O)N3CCCC3)C2)c(OC)c1OC (stereo unspecified),-0.3,0.0,13.5,93.2*,-14.9,-11.9,
CCOC(=O)C1CCN(S(=O)(=O)c2ccc(Cl)cc2OC)CC1,0.1,-0.1,-6.0,59.0*,16.7,14.1,
Cc1cc(Cl)c(OCCCn2cncn2)c(Br)c1,-0.4,0.2,-0.1,4.4,.,.,
COc1ccc(C(=O)C2CCN(C(=S)NCC3CCCO3)CC2)cc1 (stereo unspecified),-0.9,1.2,9.6,85.5*,12.3,8.3,
c1cc(NC2CCCNC2)n2ncc(-c3ccoc3)c2n1 (stereo unspecified),1.0,0.1,-62.5,68.2*,10.9,16.6,
CCS(=O)(=O)N1CCN(Cc2ccc(OCc3ccccc3)c(OC)c2)CC1,1.1,0.1,0.4,51.5*,13.9,9.6,
CN1CCN(CCc2cn3ncnc3nc2-c2ccc(F)cc2)CC1,1.1,0.2,-0.8,-3.1,.,.,
O=C(O)COc1cccc(/C=N/NC(=O)Cn2nnc(-c3ccccc3Cl)n2)c1,0.1,0.6,1.0,8.1,.,.,
CNC(=O)c1ccccc1Nc1cc(NC(=O)C(C)(C)c2ccccc2)ncc1C(F)(F)F,-0.3,0.0,3.6,8.1,.,.,
CC1CCC(N2CCN(CC3CC=CCC3)CC2)CC1 (stereo unspecified),-0.8,0.2,1.9,62.5*,1.6,-0.4,
Oc1ccc(Br)cc1C1CC(c2ccc(Br)cc2)=NC(c2ccccc2F)N1 (stereo unspecified),1.4,0.2,8.0,4.5,.,.,
CN(C)C(CNCC(=O)NC(=O)Nc1ccc2c(c1)OCCO2)c1ccccc1 (stereo unspecified),0.0,-0.2,54.6*,79.4*,3.3,1.7,
Oc1ccc2c(c1)C1CCCC1(N1CCOCC1)O2 (stereo unspecified),1.2,-0.4,8.2,70.1*,73.1*,-2.3,AS interf DR=>6.48
COc1cc(-c2nc3sc4c(c3c(=O)[nH]2)CCCC4)ccc1OCCOc1ccc(Br)cc1,-1.3,0.1,-12.7,5.9,.,.,
CC(C)c1nnc(C2CCN(C(=O)NCc3ccccc3)CC2)o1,-1.1,1.3,4.7,-1.5,.,.,
